High-throughput results from PubChem BioAssay.
NOD2 RIPK2 PPI = NOD2-RIPK2 binding disruptors in cells, primary screen, fluorescence, CHO cells, BLA complementation. Receptor-interacting serine/threonine-protein kinase 2 (Homo sapiens), O43353. CCF4 ratio. inhibition, % at 4.98 µM. hit rate 0.38% among 360,000; in the data active means inhibition above about 21%;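 further: 0% = vehicle only and 100% = reference blocker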
ABHD5 PLIN5 PPI = ABHD5-PLIN5 interaction inhibitors, primary screen, cell lysate, split luciferase complementation, luminescence. hit rate 0.78% among 360,000. Perilipin-5 (Homo sapiens) + 1-acylglycerol-3-phosphate O-acyltransferase ABHD5 (Homo …. AID 602281, 2012. inhibition, % at 4 µM. Split G. princeps luciferase complementation, 4 h;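 active means inhibition above the mean inhibition across every tested compound plus 3 SD, cut at about 22% in these data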;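 further: 0% = DMSO only wells and the 100% control is not disclosed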
TLR4 MyD88 comp = inhibitors of TLR4-MyD88 association in cells, primary screen, cell-based, HeLa CL3-4, BLA complementation, FRET ratio. Toll-like receptor 4 (Homo sapiens) + Myeloid differentiation primary response protein …. HeLa CL3-4 TLR4/MyD88 BLA complementation. inhibition, % at 8.4 µM. hit rate 0.18% among 200,000. AID 861, 2007; in the data active means inhibition above about 25%;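 further: 0% = vehicle and 100% = reference inhibitor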
HTR2A ag = mouse Htr2a agonists via beta-arrestin recruitment, primary screen, cell-based, luminescence | hit rate 0.66% among 360,000 | 5-hydroxytryptamine receptor 2A (Mus musculus), P35363 | activation, % at 7.6 µM | CHO-K1 mHTR2A beta-arrestin complementation; percent of 30 µM serotonin response | AID 624169, 2012;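 active means activation above a run cutoff, the mean activation of all tested compounds plus 3 SD, cut at about 14% in these data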;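 further: 0% = plate median of compound wells and 100% = 30 µM serotonin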
CRFBP-R2 block = antagonists of CRF-BP/CRF-R2 complex, primary screen, cell-based, HEK293, calcium dye fluorescence, uHTS | CRF-induced calcium fluorescence | inhibition, % at 11.8 µM | hit rate 0.59% among 350,000;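 active means inhibition of the ligand-induced calcium signal above about 50% at the single tested concentration, limit read from the data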
TLR9-MyD88 block = inhibitors of TLR9-MyD88 association in cells, primary screen, cell-based, CHO, BLA complementation, fluorescence; CCF4 FRET ratio; inhibition, % at 4.98 µM; hit rate 0.21% among 340,000; AID 504734, 2011;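 active means inhibition above the mean over all tested compounds plus 3 SD, cut at about 21% in these data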;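 further: 0% = DMSO only wells and 100% = clavulanate BLA inhibitor control wells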
TLR9-MyD88 conf = TLR9-MyD88 association inhibitors, retest, confirmation, cell-based, CHO, BLA complementation, fluorescence, triplicate. shares compounds with TLR9-MyD88 block. CCF4 FRET ratio. inhibition, % at 4.98 µM. hit rate 51% among 680. AID 540250, 2011;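 active means mean inhibition across three repeats above about 21% taken from the earlier screen, limit read from the data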;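 further: blue over green emission ratio reports constitutive TLR9 MyD88 association via BLA complementation; 0% = DMSO vehicle wells and 100% = clavulanate BLA inhibitor wells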
BLA nonselective = beta-lactamase reporter inhibitors in CHO cells, artefact control for TLR9-MyD88 binding inhibitor project, cell-based, fluorescence. shares compounds with TLR9-MyD88 block. CHO-BLA cells, CCF4 FRET ratio, BLA reporter. inhibition, % at 4.98 µM. hit rate 7% among 680;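 active means mean inhibition above a 50% cutoff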;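 further: counterscreen of TLR9-MyD88 hits on CMV-driven BLA in CHO-K1 cells; 0% = DMSO alone and 100% = clavulanate blocking BLA; higher means less blue over green ratio so more BLA blockade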
TLR9 CHO cytotox = CHO cell viability loss – luminescence, single concentration, cytotoxicity control for TLR9-MyD88 binding inhibitor project. shares compounds with TLR9-MyD88 block. TLR9-MyD88 CHO cells cytotoxicity. inhibition, % at 4.98 µM. hit rate 39% among 680. AID 588336, 2011; in the data active means inhibition above about 11%
An asterisk follows results filed as active; · = not tested or not shown. A selection: hits, their analogues and other compounds. The true share with any hit is near 2.4%.

SMILES | NOD2 RIPK2 PPI | ABHD5 PLIN5 PPI | TLR4 MyD88 comp | HTR2A ag | CRFBP-R2 block | TLR9-MyD88 block | TLR9-MyD88 conf | BLA nonselective | TLR9 CHO cytotox
CN=c1scc(-c2cccs2)n1/N=C/c1ccccc1O | 6 | -7 | -5 | 7 | 22 | 26* | 8 | 6 | 9
Cc1[nH]c2ccccc2c1/C=N/Nc1ccccn1 | · | · | 1 | · | · | · | · | · | ·
CCOC(=O)COc1ccccc1/C=C\[N+](=O)[O-] | 87* | 62* | 22 | -4 | -7 | 33* | 47* | 6 | 96*
O=C(CS(=O)c1ccc(C(F)(F)F)cc1[N+](=O)[O-])Oc1ccccc1 (stereo not drawn) | 9 | 9 | 13 | 2 | -18 | -9 | · | · | ·
Cc1cccc(-c2n[nH]nc2C2=CC(=O)CC(C)(C)C2)c1 | -10 | -1 | · | 7 | 17 | 4 | · | · | ·
N#CC1=C(N)Oc2cc(O)c(Cl)cc2C1c1ccccc1F (stereo not drawn) | 1 | -7 | · | -3 | -195 | 22* | 2 | 5 | -2
CCc1ccc(/C=C2/C(=O)N(c3ccccc3)C(=S)N2CC(=O)OC)s1 | 3 | 4 | 5 | 2 | -22 | 29* | 10 | 33 | 2
COc1ccc(-c2nn(-c3ccccc3)cc2CNC[C@H]2O[C@@H](n3cnc4c(=O)[nH]c(N)nc43)[C@H](O)[C@@H]2O)cc1 | -6 | -3 | · | 1 | · | · | · | · | ·
CC1CCN(C(=O)CSCC(=O)Nc2nc(-c3cccs3)cs2)CC1 | 0 | 5 | 4 | -3 | 11 | 9 | · | · | ·
Cc1ccc(Cn2cccc2/C=C2/C(=N)N3C=CSC3=NC2=O)cc1 | -7 | 2 | 1 | 2 | 38 | 30* | 6 | 11 | 16*
CCN(C[C@H]1N[C@@](CC)(C(=O)OC)[C@H]2C(=O)N(Cc3ccccc3)C(=O)[C@@H]12)C(=O)c1ccc(C(C)(C)C)cc1 | 8 | -4 | · | 4 | -9 | 45* | -7 | -2 | 52*
O=C(NC1CCCC1)C(c1ccccc1)n1c(-c2cccs2)nc2ccccc21 (stereo not drawn) | -2 | -2 | · | -7 | · | · | · | · | ·
CC(NC(=O)OCc1ccccc1)C(=O)Oc1cc2oc(=O)cc(-c3ccccc3)c2cc1Cl (stereo not drawn) | 38* | -7 | 5 | 2 | 8 | 34* | 16 | 22 | -10
C/C(=N/Nc1ccc([N+](=O)[O-])cc1)c1ccc(C)cc1C | 21 | -4 | 18 | -4 | -36 | 22* | 19 | 16 | 0
COC(=O)[C@]12CCCCC=C1N(Cc1ccccc1)C(=O)[C@H](CC(=O)NCC1CCCCC1)C2 | -2 | -4 | · | -3 | · | · | · | · | ·
CC1(Cc2ccc(OC(F)(F)F)cc2)C(=O)Nc2c(Cl)ccc(Cl)c21 (stereo not drawn) | 8 | -9 | · | 1 | · | · | · | · | ·
CCOC(=O)c1c(C)nc2sc(C(=O)Nc3ccccc3)c(N)c2c1-c1ccc(OC)cc1 | 14 | -5 | 19 | 5 | 3 | 31* | 19 | 19 | 15*
COc1cccc(C2CC(=O)Nc3c2c(=O)n(C)c(=O)n3C)c1OC (stereo not drawn) | -9 | 8 | -15 | 2 | 17 | 24* | -2 | -3 | -5
CCOC1=C2[C@@H](CN(S(=O)(=O)c3ccc(C)cc3)[C@H]2c2cccc3ccccc23)[C@H]2C(=O)NC(=O)[C@H]2C1 | -15 | -2 | · | 1 | · | · | · | · | ·
O=C1CCCCCCC(=O)[C@H](O)C[C@H](c2ccccc2)O1 | -6 | -2 | · | -1 | · | · | · | · | ·
CC(N)c1csc(Nc2ncccn2)n1 (stereo not drawn) | -5 | -3 | · | 0 | · | · | · | · | ·
COc1ccc(C(O)c2nc(-c3cc(F)cc(Cl)c3)cs2)cc1 (stereo not drawn) | -6 | -5 | · | -9 | · | · | · | · | ·
CC1CCCC(C)N1CC(O)COCC1COc2ccccc2O1 (stereo not drawn) | 1 | 18 | 10 | 0 | -7 | -7 | · | · | ·
CC1(C(=O)Nc2ccc3c(c2)OCCO3)CCN1C(=O)Cc1ccc(-c2ccccc2)cc1 (stereo not drawn) | -7 | -2 | · | 1 | · | · | · | · | ·
O=C(N/N=C/c1c(O)n(-c2ccc(Cl)cn2)c(=O)c2ccccc12)c1ccncc1 | 14 | -3 | 13 | -6 | -68 | 21* | 8 | 10 | -5
SMILES | NOD2 RIPK2 PPI | ABHD5 PLIN5 PPI | TLR4 MyD88 comp | HTR2A ag | CRFBP-R2 block | TLR9-MyD88 block | TLR9-MyD88 conf | BLA nonselective | TLR9 CHO cytotox
COc1cccc(OC)c1OCC(O)CN1CCN(c2ccccc2)CC1 (stereo not drawn) | 0 | 4 | 2 | 0 | 12 | -4 | · | · | ·
CCN(CC)C(=O)[C@H]1CC(CC(=O)NC/C=C(\C)CCC=C(C)C)C(=O)N2CCc3c([nH]c4ccccc34)[C@]12C (stereo partly drawn) | 2 | -13 | · | -3 | 49 | -9 | · | · | ·
O=[N+]([O-])c1cc(S(=O)(=O)Nc2ccccc2)ccc1N1CCN(c2ccc(O)cc2)CC1 | 3 | 14 | 7 | -3 | -18 | -5 | · | · | ·
Cc1ccc2c(c1)c1c3n2CCN(C(=O)CN2CCN(C)CC2)C3CCC1 (stereo not drawn) | 8 | 11 | 5 | -3 | 17 | 3 | · | · | ·
COc1ccc(/C=C2\C(=O)NC(=O)c3ccccc32)cc1OC | -5 | -18 | · | -1 | -37 | 31* | 54* | 58* | 26*
CCOC(=O)CCS(=O)(=O)c1nc(-c2ccccc2)cc(C(F)(F)F)n1 | 69* | 58* | 24 | -2 | -5 | 33* | 39* | 13 | 97*
Cc1ccc(-c2cc(NC(=O)c3ccccc3)on2)cc1 | -6 | -5 | · | 1 | -22 | 24* | 2 | 0 | -2
O=c1c2cc([N+](=O)[O-])ccc2sn1-c1ccccc1 | 7 | -10 | · | 2 | 15 | 29* | 37* | 0 | 87*
